Out of some 96,000 compounds screened, about 20,000 (21%) were called active. Only a sample is shown. Unmarked numbers belong to inactive results.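 The calls were made as follows: active = CYP2C19 inhibition above a set limit at 5 µM in the primary screen (cut at about 50% in these data); inactive = the rest.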
These compounds were tested against Cytochrome P450 2C19 (Homo sapiens) (UniProt P33261) (assay: blockers of cytochrome P450 2C19 activity – biochemical, luminescence, ADME assay, primary screen (AID 778;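 also: plate controls were negative control wells for no effect and 2.5 mM tranylcypromine positive control for full effect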)). Settings: CYP2C19 Supersomes, luciferin-H EGE luminescence, 30 min; at 5 µM; stronger effect = higher value.
Cytochrome P450 2C19 (Homo sapiens), sequence (P33261 whole entry, looked up): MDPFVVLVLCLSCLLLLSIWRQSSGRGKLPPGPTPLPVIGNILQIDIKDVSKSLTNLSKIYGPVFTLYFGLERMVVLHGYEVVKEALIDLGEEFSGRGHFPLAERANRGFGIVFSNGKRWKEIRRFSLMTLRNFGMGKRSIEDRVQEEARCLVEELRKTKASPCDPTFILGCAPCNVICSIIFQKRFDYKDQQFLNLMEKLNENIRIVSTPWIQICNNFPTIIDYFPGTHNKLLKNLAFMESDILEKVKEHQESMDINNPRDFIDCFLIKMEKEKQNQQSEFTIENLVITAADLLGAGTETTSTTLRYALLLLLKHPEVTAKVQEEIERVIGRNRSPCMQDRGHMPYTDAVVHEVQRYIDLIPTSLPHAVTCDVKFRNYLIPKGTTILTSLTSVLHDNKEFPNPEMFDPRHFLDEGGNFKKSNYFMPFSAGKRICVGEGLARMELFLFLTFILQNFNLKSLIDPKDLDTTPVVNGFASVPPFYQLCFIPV
With `CCOC(=O)CSc1nc2c(c(=O)n(Cc3ccccc3Cl)c(=O)n2C)n1C` the inhibition was -6%.
In the case of `Cc1nc(NNC(=O)c2ccccc2)cc(-c2ccccc2)n1`, the inhibition is reported as -0.2%.
`CCOC(=O)C(=O)Nc1nc(-c2ccccc2)c(CC)s1` showed an inhibition of 3.5%.
In the case of `CCN(CC)c1ccc(C(=O)OCC(=O)c2ccco2)cc1`, the inhibition is reported as 8.1%.
Compound `Cc1nc2nc(C)c(CCC(=O)N3CCN(c4ccccc4)CC3)c(C)n2n1` has an inhibition of 7.2%.
`Cn1c(SCC(=O)c2cccs2)nnc1-c1ccco1` showed an inhibition of 42.3%.
`Cn1c(=NC(=O)CSCC(=O)N2CCCCC2)sc2ccccc21` was tested, and the inhibition was 73.6% (active).
`O=C(NCCC1=CCCCC1)C1CCN(Cc2cnn(-c3ccccc3)c2-n2cccc2)CC1` was tested, and the inhibition was 25.4%.
`O=C(COc1ccccc1F)NC1CC1` was tested, and the inhibition was -8.2%.
Compound `Fc1ccc2nc(Nc3nc4c(s3)CCCC4)sc2c1` has an inhibition of -8.1%.
For `CCOC(=O)c1nnn(-c2nonc2OC)c1-c1ccccc1`, the inhibition was 60.7% (active).
`O=C(O)CSc1nccn1-c1cccc(Cl)c1` was tested, and the inhibition was 43.9%.
`COc1ccc(O)c(C=Nc2cc(C)on2)c1` gave an inhibition of 1.5%.
`COCCOC(=O)C1=C(C)Nc2nc(C)nn2C1c1ccccc1` (stereo unspecified) was tested, and the inhibition was 17.9%.
`Cc1cc(=O)n(C)c(=O)n1CCCNc1ccccc1` was tested, and the inhibition was 18.5%.
Compound `COc1ccc(NC(=O)C(NC(C)=O)C(=O)NCc2ccccc2Cl)cc1` (stereo unspecified) has an inhibition of 12.9%.
`O=C(Cn1nc(Cc2cccnc2)c2ccccc2c1=O)NCC1CCCO1` (stereo unspecified) gave an inhibition of 16.7%.
With `O=c1c2ccccc2oc2nc(C3CCCCC3)n(Cc3ccco3)c(=O)c12` the inhibition was 50.7% (active).
For `COc1cc(C(O)c2nc3ccccc3n2C)cc(OC)c1OC` (stereo unspecified), the inhibition was 46.5%.
With `CCOc1ccc(S(=O)(=O)NCCSc2ccccc2)cc1` the inhibition was 98.7% (active).
Compound `CCOC(=O)C1Sc2[nH]c(=O)sc2C(c2ccc(Cl)cc2)C1C(=O)OCC` (stereo unspecified) has an inhibition of 24.6%.
For `CSc1ccc(S(=O)(=O)NC2CCCCC2)cc1`, the inhibition was 88.8% (active).
`CS(=O)(=O)N(CC(=O)N1CCOCC1)c1ccc2c3c(cccc13)CC2` was tested, and the inhibition was 32.7%.
For `COc1cc(Cl)c(C)cc1NC(=O)CSc1nnc(-c2ccco2)n1CC(C)C`, the inhibition was 96.1% (active).
With `CCc1nc2ccccc2n(CCOCCOCCn2c(=O)c(CC)nc3ccccc32)c1=O` the inhibition was 24.1%.
`O=S(=O)(c1cccs1)N1CCc2ccccc2C1` was tested, and the inhibition was 78% (active).
In the case of `COc1cccc(N2C(=O)CC(N3CCN(S(=O)(=O)c4ccccc4)CC3)C2=O)c1` (stereo unspecified), the inhibition is reported as 1.5%.
Work on `C=CCNC(=O)C1CC=CCC1C(=O)O` (stereo unspecified) yielded an inhibition of -11.3%.
`Cc1cc(O)ccc1-c1cnc2ccccc2n1` was tested, and the inhibition was 60.7% (active).
With `O=C(c1ccco1)N1CCN(C(=O)C2c3ccccc3Oc3ccccc32)CC1` the inhibition was 88.7% (active).
In the case of `COc1ccc(-c2nnc(SC(C)C#N)o2)cc1` (stereo unspecified), the inhibition is reported as 10.9%.
With `COc1cccc(-c2nn(C)c3sc(C(=O)N4CCN(c5ccccc5)CC4)cc23)c1` the inhibition was 23.7%.
With `O=C(c1ccco1)N1CCN(CC(=O)N(C2CCCCC2)C2CCS(=O)(=O)C2)CC1` (stereo unspecified) the inhibition was -21.3%.
For `CCCOc1ccc(N2CC(C(=O)Nc3ccccn3)CC2=O)cc1` (stereo unspecified), the inhibition was -18.5%.
With `Cc1cc(/C=N/n2cnnc2)c(C)n1-c1cccc(C(=O)O)c1` the inhibition was 24.9%.
`Cc1ccc(N(CC(O)CN2CCCC2)S(=O)(=O)c2ccccc2)cc1` (stereo unspecified) gave an inhibition of 16.8%.
Compound `CCN(CC)CCN1C(=O)C(=O)/C(=C(/O)c2ccc(OC)c(OC)c2)C1c1ccccn1` (stereo unspecified) has an inhibition of -1.7%.
`O=c1c(-c2ccccc2)coc2c(CN3CCOCC3)c(O)ccc12` showed an inhibition of 10.1%.
For `COc1ccc(-n2c(C)cc(C(=O)CSc3nnc(-c4cccs4)o3)c2C)cc1`, the inhibition was 83.2% (active).
With `COc1cc(C2C(C(=O)c3sc(C)nc3C)=C(O)C(=O)N2CCN(C)C)cc(OC)c1OC` (stereo unspecified) the inhibition was 76.7% (active).
Work on `O=C(O)CSCNC(=O)CC12CC3CC(CC(C3)C1)C2` yielded an inhibition of 11.3%.
`CC(=O)Nc1cccc(/C(C)=N/NC(=O)c2ccccc2Cl)c1` showed an inhibition of 10.9%.
`OCCNc1nc2ccccc2n1-c1ncnc2sc3c(c12)CCC3` gave an inhibition of -6%.
`Cc1c(NC(=O)/C=C/C(=O)O)cccc1[N+](=O)[O-]` showed an inhibition of 26.2%.
In the case of `O=C(Cn1nnc(-c2ccccc2)n1)NCc1ccc2c(c1)OCO2`, the inhibition is reported as 25.4%.
With `CCOc1cc(CNCCN(C)C)c(Cl)cc1OCC(=O)NCCc1ccccc1` the inhibition was -1.1%.
With `COc1ccc(-n2c(C)nc3c(cnn3-c3ccccc3)c2=O)cc1` the inhibition was 14.9%.
In the case of `CCCOC(=O)C1=C(C)NC2=C(C(=O)C(C(=O)OC)C(C)C2)C1c1ccc(N(C)C)cc1` (stereo unspecified), the inhibition is reported as 3.6%.
For `O=C(Nc1ccc2c(c1)OCO2)C1CC(c2c(F)cccc2Cl)=NO1` (stereo unspecified), the inhibition was 92.7% (active).
Work on `COC(CNC(=O)Cn1ncc2ccsc2c1=O)OC` yielded an inhibition of 2.1%.
Compound `Cn1cnc([N+](=O)[O-])c1Sc1ccccc1` has an inhibition of 30.3%.
For `Cc1cc(C)c(S(=O)(=O)N2C=CC(C(F)(F)F)=NCC2)c(C)c1`, the inhibition was 19%.
With `Cc1ccc(N2CCN(c3ccc(C)cc3)C2c2ccccn2)cc1` the inhibition was 27.1%.
In the case of `COc1ccc(-c2nnc(SC(=O)N3c4ccccc4Sc4ccccc43)o2)cc1`, the inhibition is reported as 11.9%.
`COc1cc(/C=C2/C(=O)ON=C2C)ccc1OCc1ccccc1F` gave an inhibition of 17.5%.
Compound `CCC(c1nnnn1C1CCCC1)N(Cc1cccs1)Cc1cc2cccc(C)c2[nH]c1=O` (stereo unspecified) has an inhibition of 45.9%.
`CCCc1nnc(NC(=O)c2cccs2)s1` showed an inhibition of 7.8%.
For `O=C(Nc1cccc2ccccc12)N1CCN(Cc2ccc3c(c2)OCO3)CC1`, the inhibition was 35.2%.
Work on `c1ccc(-n2nnnc2NC2CCCCCC2)cc1` yielded an inhibition of 33.5%.
`O=C(Nc1ccc2c(c1)OCCO2)c1ccncc1` was tested, and the inhibition was 76.5% (active).
Work on `CCOc1c2ccc(C(=O)NCc3ccc4c(c3)OCO4)cc2nn1C` yielded an inhibition of 31.5%.
`CC1(C)Cc2nc3sc4c(SCC(=O)NC(c5ccccc5)c5ccccc5)ncnc4c3cc2CO1` gave an inhibition of 15.3%.
In the case of `CC1=C(C)CC(C(=O)NNC(=O)c2ccccc2O)C(C(=O)O)C1` (stereo unspecified), the inhibition is reported as -7.2%.
In the case of `COCC(C)NC(=O)c1ccc(-n2nc(C(F)(F)F)cc2-c2cccs2)cc1` (stereo unspecified), the inhibition is reported as 12.4%.
`O=C(NCc1cccs1)C1CCN(S(=O)(=O)c2ccc3c(c2)OCCO3)CC1` showed an inhibition of 17.6%.
Compound `O=C(CSc1nnc(-c2cnccn2)n1Cc1ccco1)c1ccc(Cl)c(Cl)c1` has an inhibition of 5.6%.
